Each structure is given as a SMILES string. Where a name gives a salt, the structure may show the parent alone.

This test has as its system Staphylococcus aureus Sa2 (MRSA, cystic fibrosis isolate). Put plainly: growth reduction vs untreated control (OD550); higher = stronger antibacterial activity. The note with it: 0.1 mM; 24 h. How it is done: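 Single-dose screen of the MedChem Express Drug Repurposing Library (0.1 mM, 1% DMSO) against planktonic MRSA S. aureus Sa2 (CF isolate) in TSB in 96-well plates, 37 °C aerobic, 24 h. Assays were run in triplicate and repeated twice.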
`CC(=O)c1cc2c(o1)C(=O)c1ccccc1C2=O` [Napabucasin] registered a growth reduction of 100%.
The result for `O=C1NCCN1CCN1CCC(c2cn(-c3ccc(F)cc3)c3ccc(Cl)cc23)CC1` [Sertindole] reads 93.6%; that for `CSc1ccc(C(=O)/C=C/c2cc(C)c(OC(C)(C)C(=O)O)c(C)c2)cc1` [Elafibranor], 91.6%; that for `CC1(C)S[C@@H]2[C@H](NC(=O)[C@H](N)c3ccccc3)C(=O)N2[C@H]1C(=O)OCOC(=O)[C@@H]1N2C(=O)C[C@H]2S(=O)(=O)C1(C)C` [Sultamicillin (tosylate)], 100%.
Then `CC1(C)CC[C@]2(C(=O)O)CC[C@]3(C)[C@H](C(=O)C=C4[C@@]5(C)C=C(C#N)C(=O)C(C)(C)[C@@H]5CC[C@]43C)[C@@H]2C1` [Bardoxolone], with 100%.
Then `C=C[C@@H]1C[C@]1(NC(=O)[C@@H]1C[C@@H]2CN1C(=O)[C@H](C(C)(C)C)NC(=O)O[C@@H]1C[C@H]1CCCCCc1nc3ccc(OC)cc3nc1O2)C(=O)NS(=O)(=O)C1CC1` [Grazoprevir hydrate], with 100%; and `Cc1nc(C(=O)NCC(=O)O)c(O)c2ccc(Oc3ccccc3)cc12` [Roxadustat], with 99.9%; and `CC(C)(C)C(=O)Oc1ccc(S(=O)(=O)Nc2ccccc2C(=O)NCC(=O)O)cc1` [Sivelestat (sodium)], with 92.9%.
As for `C[C@@H](NCCCc1cccc(C(F)(F)F)c1)c1cccc2ccccc12` [Cinacalcet (hydrochloride)], the growth reduction was determined as 100%.
With `O=C(CCCCCCNC(=O)c1cnc(N(c2ccccc2)c2ccccc2)nc1)NO` [Ricolinostat], the growth reduction turned out to be 100%.
The result for `CC(O)c1cc(C(=O)N[C@@H](C)Cn2ccc(-c3ccc(C#N)c(Cl)c3)n2)n[nH]1` (stereo not given in full) [Darolutamide] reads 100%.
The result for `CC(C)C[C@@H](C(=O)N[C@H](C(=O)OC1CCCC1)c1ccccc1)[C@H](O)C(=O)NO` [Tosedostat] reads 100%; that for `CCc1cc(-c2noc(-c3cc(OC)nc(C4CCCC4)c3)n2)cc(C)c1OC[C@@H](O)CO` [Cenerimod], 100%.
As for `C=CC(=O)Nc1cc(Nc2nccc(-c3cn(C4CC4)c4ccccc34)n2)c(OC)cc1N(C)CCN(C)C` [Almonertinib (hydrochloride)], the growth reduction is 100%.
For the compound `CC1(C)CC=C(c2nc(C3CC(C)(C)OC(C)(C)C3)ccc2NC(=O)c2nc(C#N)c[nH]2)CC1` [Edicotinib], the growth reduction was found to be 99.3%.
For the compound `Cc1ccc(C(=O)c2cc(O)c(O)c([N+](=O)[O-])c2)cc1` [Tolcapone], the growth reduction was 100%.
The result for `C[C@@H](OC[C@@]1(c2ccccc2)CC[C@]2(CCC(=O)N2)CN1)c1cc(C(F)(F)F)cc(C(F)(F)F)c1` [Rolapitant] reads 100%; that for `N#CC(c1ccc(Cl)cc1)c1c(Cl)cc(-n2ncc(=O)[nH]c2=O)cc1Cl` (stereo not given) [Diclazuril], 100%; that for `CN1CC[C@@H](NC(=O)Nc2ccc(C#N)cc2)C[C@@H]1c1nc2ccccc2[nH]1` [Glasdegib], 100%.
Then `NCCCC[C@H](NC(=O)[C@@H](NC(=O)[C@H](Cc1c[nH]c2ccccc12)NC(=O)[C@H](CCCCN)NC(=O)[C@H](CCCCN)NC(=O)[C@H](Cc1c[nH]c2ccccc12)NC(=O)[C@H](Cc1c[nH]c2ccccc12)NC(=O)[C@H](CCCCN)NC(=O)[C@@H](N)CCCCN)C(c1ccccc1)c1ccccc1)C(N)=O`, with 100%.
Then `Nc1ccc2cc3ccc(N)cc3nc2c1` [Proflavine (hemisulfate)], with 100%; and `CCCCCCCCCCCCCCCCOP(=O)([O-])OCC[N+](C)(C)C` [Miltefosine], with 100%.
As to `Cc1cc(O[C@@H](CCC(F)(F)F)c2ccc(C(=O)NCCC(=O)O)cc2)cc(C)c1-c1ccc(C(C)(C)C)cc1` [Adomeglivant], the growth reduction was 100%.
Then `CC/C(=C(\c1ccccc1)c1ccc(OCCN(C)C)cc1)c1ccccc1` [Tamoxifen (Citrate)], with 100%.
The result for `COc1ccc(NS(=O)(=O)c2c(F)c(F)c(F)c(F)c2F)cc1F` [Batabulin] reads 95.5%; that for `CC/C(=C(/CC)c1ccc(O)cc1)c1ccc(O)cc1` [Diethylstilbestrol], 100%.
Then `CCCCc1oc2ccc(NS(C)(=O)=O)cc2c1C(=O)c1ccc(OCCCN(CCCC)CCCC)cc1` [Dronedarone (Hydrochloride)], with 92.6%; and `CCCCOc1nc(N)c2c(n1)N(Cc1cccc(CN3CCCC3)c1)CC(=O)N2` [Vesatolimod], with 100%.
Take `Cc1cccc(/C=N/Nc2cc(N3CCOCC3)nc(OCCc3ccccn3)n2)c1` [Apilimod]: the growth reduction was found to be 100%.
Then `COc1c(-c2ccc3cc(NS(C)(=O)=O)ccc3c2)cc(-n2ccc(=O)[nH]c2=O)cc1C(C)(C)C` [Dasabuvir], with 91.1%.
The result for `CCOC(=O)N1CCC(=C2c3ccc(Cl)cc3CCc3cccnc32)CC1` [Loratadine] reads 100%; that for `O=C(NCC12CC3CC(CC(C3)C1)C2)c1cc(CCCNCCCO)ccc1Cl` [AZD9056 (hydrochloride)], 100%; that for `Clc1ccccc1C(c1ccccc1)(c1ccccc1)n1ccnc1` [Clotrimazole], 100%.
Then `CN(Cc1cnc2nc(N)nc(N)c2n1)c1ccc(C(=O)N[C@@H](CCC(=O)O)C(=O)O)cc1` [Methotrexate], with 94.1%; and `C#C[C@]1(O)CC[C@H]2[C@@H]3CCc4cc(OC5CCCC5)ccc4[C@H]3CC[C@@]21C` [Quinestrol], with 100%.
The compound `Cc1c(C)c2c(c(C)c1O)CCC(C)(COc1ccc(CC3SC(=O)NC3=O)cc1)O2` (stereo not given) [Troglitazone] registered a growth reduction of 97.5%.
Then `COc1cccc(OC)c1-c1cc(C(=O)NC2(C(=O)O)C3CC4CC(C3)CC2C4)nn1-c1ccnc2cc(Cl)ccc12` (stereo not given) [Meclinertant], with 100%; and `COc1cc(C)c2c(Oc3cccc(C(F)(F)F)c3)c(OC)cc(NC(C)CCCN)c2n1` (stereo not given) [Tafenoquine (Succinate)], with 100%; and `CCN(CC)CC#CCOC(=O)C(O)(c1ccccc1)C1CCCCC1` (stereo not given) [Oxybutynin (chloride)], with 94.3%.
Then `C=Cc1cc(O)cc2nc(-c3ccc(O)c(F)c3)oc12` [Prinaberel], with 100%.

(Values after the supplement of paper PMC12024424.)
